Bioassay records deposited in PubChem BioAssay by National Center for Advancing Translational Sciences (NCATS).
A selection: hits, their analogues and other compounds. The true share with any hit is near 3.2%.
Tau fibril FP = qHTS for Inhibitors of Tau Fibril Formation, Fluorescence Polarization; Microtubule-associated protein tau (Homo sapiens), P10636; K18 P301L tau heparin fibrillization, Alexa594 FP, 6 h; hit rate 0.39% among 280,000; Potency, µM (series often up to 57.7 µM), hits mostly inhibitors; further: nearly all actives have a fitted effect of over 55% in size
Target sequence (P10636 561-689 P618L limits assumed): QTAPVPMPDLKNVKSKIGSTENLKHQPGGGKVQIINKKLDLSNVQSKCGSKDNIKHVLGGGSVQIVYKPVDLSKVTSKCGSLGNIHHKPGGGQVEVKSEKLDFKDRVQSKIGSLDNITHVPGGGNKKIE
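Heparin (20 uM) drove fibril formation of recombinant tau K18 P301L, 15 uM unlabeled with 0.24 uM Alexa 594 label, for 6 hr at 37 C in 100 mM sodium acetate pH 7. Fluorescence polarization (555/632 nm) read 1 hr after 30 uM ThT.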
RGS12 GoLoco inh = qHTS Assay for Inhibitors of RGS12 GoLoco Motif Activity (Red Fluorophore); Potency, µM (series often up to 61.6 µM), usual class: inhibitors; Gai1:RGS12 GoLoco peptide FP, rhodamine, 10 min; Guanine nucleotide-binding protein G(i) subunit alpha-1 (Homo sapiens), P63096; hit rate 0.44% among 230,000; active means well fitted inhibition curve with a large enough effect, not every such curve was filed as active; inactive means no such curve, though single readings can be large or run the other way; further: nearly all actives have a fitted effect of over 30% in size
TexasRed fluor = Total Fluorescence Counterscreen for Inhibitors of the Interaction of Thyroid Hormone Receptor and Steroid Receptor Coregulator 2. TRb/SRC2 Texas Red total fluorescence interference. Potency, µM (top dose mostly 106 µM). hit rate 0.29% among 280,000; active means well fitted curve in either direction with a large enough effect; inconclusive means small, poorly fitted or top-dose-only effect
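Flags fluorescent or light-absorbing compounds by total fluorescence, S + 2P, at 555 nm excitation and 632 nm emission. Mixture: 20 nM Texas Red SRC2 peptide, 0.6 uM human TRb LBD, 1 uM T3, 5% DMSO; compound exposure 5 h at ambient temperature.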
Tau ThT inhib = qHTS for Inhibitors of Tau Fibril Formation, Thioflavin T Binding; Microtubule-associated protein tau (Homo sapiens), P10636; recombinant tau K18 P301L, heparin-induced fibrillization, ThT fluorescence; Potency, µM (doses to about 57.4 µM), usual class: inhibitors; hit rate 2.1% among 270,000; AID 1460, 2008; further: nearly all actives have a fitted effect of over 55% in size
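Tau K18 P301L fragment (15 uM unlabeled plus 0.24 uM Alexa 594-labeled) in 100 mM sodium acetate pH 7 with compound, fibrillization induced by 20 uM heparin for 6 hr at 37 C. Thioflavin T (30 uM) added, fluorescence read after 1 hr (ex 450, em 510 nm).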
Tau fluor cs = Counterscreen qHTS for Inhibitors of Tau Fibril Formation, Fluorescence Polarization. tau K18 P301L Alexa594 fluorescence, heparin fibrillization. Potency, µM (doses to about 57.7 µM). hit rate 0.93% among 280,000. AID 1463, 2008; further: nearly all actives have a fitted effect of over 55% in size
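Human tau K18 P301L (15 uM unlabeled, 0.24 uM Alexa 594-labeled) in 100 mM sodium acetate pH 7 with 20 uM heparin, 6 hr at 37 C. ThT 30 uM added, 1 hr ambient; Alexa 594 FP and total fluorescence read at 555/632 nm.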
TRb SRC2 PPI = qHTS for Inhibitors of the Interaction of Thyroid Hormone Receptor and Steroid Receptor Coregulator 2; Thyroid hormone receptor beta (Homo sapiens), P10828; TRbeta-SRC2 peptide binding, fluorescence polarization; receptor liganded with 1 µM T3; hit rate 0.065% among 280,000; Potency, µM (top dose mostly 106 µM), hits mostly inhibitors; further: nearly all actives have a fitted effect of over 50% in size
Target sequence (P10828 whole entry, looked up): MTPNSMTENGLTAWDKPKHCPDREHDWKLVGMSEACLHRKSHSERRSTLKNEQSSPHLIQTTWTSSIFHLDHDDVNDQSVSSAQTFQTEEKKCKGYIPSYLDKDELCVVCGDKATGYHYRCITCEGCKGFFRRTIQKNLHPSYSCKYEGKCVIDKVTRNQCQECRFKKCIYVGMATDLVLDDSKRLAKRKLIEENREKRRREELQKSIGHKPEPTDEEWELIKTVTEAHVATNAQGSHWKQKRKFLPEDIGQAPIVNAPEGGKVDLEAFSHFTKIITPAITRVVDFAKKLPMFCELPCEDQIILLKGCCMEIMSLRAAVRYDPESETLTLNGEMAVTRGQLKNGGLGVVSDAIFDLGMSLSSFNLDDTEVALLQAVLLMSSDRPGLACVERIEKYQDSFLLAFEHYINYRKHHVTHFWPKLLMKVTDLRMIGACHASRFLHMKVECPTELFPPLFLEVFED
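Decrease in fluorescence polarization of 20 nM Texas Red SRC2 coactivator peptide flagged inhibition of its binding to 0.6 uM TRb LBD; 1 uM T3 included, incubation 5 hr, ex 555/em 632 nm.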
Large screens that a line does not name were inactive; ! = a repeat was not active; [ ] = another dose, or the depositor's remark. Unless noted, the call rests on the fitted dose curve; in most records, active means well fitted curve in the direction sought with a large enough effect; inconclusive means small, poorly fitted or top-dose-only effect, or another doubt; inactive means no such curve, though single readings can be large; an effect the other way counts as inactive or inconclusive.

CCC1=NNc2cccc3c(OC)ccc1c23	Tau fibril FP inconclusive, RGS12 GoLoco inh 17.8µM, Tau ThT inhib 12.6µM, Tau fluor cs inconclusive
Nc1cccn2c(-c3ccc(Cl)c(Cl)c3)cnc12	Tau ThT inhib 13µM, Tau fluor cs inconclusive
CCOCCc1nn2c(=O)cc(COC(=O)c3ccc(NC(=O)c4cccs4)cc3)nc2s1	none (no result: RGS12 GoLoco inh)
CC(=O)[C@@]1(N=Nc2ccc(S(N)(=O)=O)cc2)CCOC1=O	none (no result: Tau fibril FP, TexasRed fluor, Tau ThT inhib, Tau fluor cs, TRb SRC2 PPI)
CCCC(=O)Nc1nnc(SCc2cc(=O)c3ccc(C)cc3[nH]2)s1	none (no result: RGS12 GoLoco inh)
O=C(CNc1cccc2ccccc12)N/N=C/c1ccc(C(=O)O)cc1	Tau ThT inhib inconclusive
Cc1cccc(-n2c(O)c(C=Nc3cccc(O)c3)c3ccccc3c2=O)n1	none
CCN(CC)S(=O)(=O)c1cccc(NC(=O)C2SC(=Nc3ccc(C)cc3C)C(C(=O)NC(C)COC)=C2N)c1 (configuration not stated)	Tau fluor cs 25.1µM[quencher]
O=C(Cc1cccs1)N/N=C/C=C/c1ccco1	Tau fibril FP inconclusive, Tau ThT inhib 25.1µM, Tau fluor cs inconclusive
CCc1cc(SC#N)cc(CC)c1NC(=O)CCl	Tau fibril FP 7.08µM, Tau ThT inhib 3.55µM
CC1=NN(c2ccccc2)C(=O)/C1=C\C=C1\N(C)c2ccccc2C1(C)C	Tau ThT inhib 1.6µM, Tau fluor cs inconclusive
CCN(CC)c1ccc(NC(=O)COC(=O)c2cccs2)cc1	RGS12 GoLoco inh 2µM
CO[C@@H]1COC(=O)[C@H]2CCCN2C(=O)[C@@H](C)COC(=O)[C@H](COCc2ccccc2)NC(=O)C/C=C\[C@H]1C	none (no result: RGS12 GoLoco inh)
CC(=O)c1c(C)[nH]c(C2=NNC(=NCc3ccccc3)SC2)c1C	Tau ThT inhib inconclusive
CCCCc1cc2c(cn1)=C(OC(=O)C1CCCC1)C(C)(OC(=O)CC)C(=O)C=2 (configuration not stated)	Tau ThT inhib inconclusive
S=C(NCc1ccncc1)Nc1ccc(Cl)c(Cl)c1	Tau fibril FP inconclusive
O=C(/C=C/c1cccs1)c1ccc(N2CCOCC2)cc1	Tau ThT inhib 15.8µM
COc1ccc(-c2cc(C(F)(F)F)c3c(n2)sc2c(O)cc(=O)[nH]c23)c(OC)c1	Tau ThT inhib 14.1µM
O=C(c1ccncc1)N1CCC2(CCCN(c3cccc(-c4ccccc4)c3)C2)CC1	none (no result: Tau fibril FP, TexasRed fluor, Tau ThT inhib, Tau fluor cs, TRb SRC2 PPI)
CCC(C)NC(=O)c1cc2c(Cl)nc3ccc(C)cc3c2s1 (configuration not stated)	none (no result: RGS12 GoLoco inh)
CCOc1ccccc1NC(=O)C1CCCN1S(=O)(=O)c1ccc2nc(-c3ccccc3)[nH]c2c1 (configuration not stated)	Tau fibril FP inconclusive, Tau fluor cs 10µM[quencher] (no result: RGS12 GoLoco inh)
O=C(COCC(=O)Nc1cccc(C(F)(F)F)c1)Nc1cccc(C(F)(F)F)c1	Tau fibril FP 11µM, Tau fluor cs inconclusive
O=C(OCc1ccccc1Cl)c1ccc(-c2nnn(Cc3ccccc3)n2)cc1	TexasRed fluor inconclusive (no result: RGS12 GoLoco inh)
COc1cc(N/N=C(\C)c2ccc(O)c(C)c2)nc(-c2ccccc2)n1	Tau fibril FP inconclusive, Tau ThT inhib inconclusive, Tau fluor cs 8.9µM[quencher]
O=C1COc2ccc(-c3cc(-c4ccccc4)c4c(n3)-c3ccccc3OC4)cc2N1	none (no result: RGS12 GoLoco inh)
Cc1cc(C)c2c(n1)sc1c(O)cc(=O)[nH]c12	none
CCOc1ccc(S(=O)(=O)N/N=C2/CCCC(=O)C2)cc1	none
CC(C)=CCC/C(C)=C/C=C/C(C)=C/C=C/C(C)=C/C=C/C=C(C)/C=C/C=C(C)/C=C/C=C(\C)CCC=C(C)C	none (no result: Tau fibril FP, Tau ThT inhib, Tau fluor cs)
COc1cc(/C=C2\SC(=O)N(CC(=O)Nc3cccc(C)c3)C2=O)cc([N+](=O)[O-])c1O	Tau ThT inhib 13µM, Tau fluor cs inconclusive
Fc1ccccc1N=C1NN=C(c2ccccc2)CS1	Tau fibril FP inconclusive, Tau ThT inhib 22.4µM, Tau fluor cs inconclusive
CC(=O)NC1=NC(=O)/C(=C/c2cn(C(C)=O)nc2-c2ccccc2)S1	Tau fibril FP inconclusive, Tau ThT inhib 28µM
COc1ccc(-c2cnc(C)o2)cc1S(=O)(=O)Nc1ccc(NC(C)=O)cc1	none (no result: RGS12 GoLoco inh)
CCCCCCCCCCCCC/C=C/C(O)C(COP(=O)(O)OCCN)NC(=O)CCCCCCCCCCCCCCCCC (configuration not stated)	none (no result: Tau fibril FP, RGS12 GoLoco inh, Tau ThT inhib, Tau fluor cs)
Cc1cc(C)cc(Nc2nc3c([nH]2)c(=O)n(C)c(=O)n3C)c1	Tau fibril FP inconclusive, Tau ThT inhib inconclusive, Tau fluor cs inconclusive
Nc1ccc(N(CCO)CCO)cc1	Tau fibril FP 15.8µM, RGS12 GoLoco inh 8.91µM, Tau ThT inhib 11.2µM, Tau fluor cs inconclusive, TRb SRC2 PPI inconclusive
COc1ccccc1N1CCN(S(=O)(=O)c2ccc3nc(-c4ccccc4)[nH]c3c2)CC1	Tau fibril FP 22µM, Tau fluor cs inconclusive
CCc1ccc[n+](-c2[nH]c(=O)sc2/C=N/N=C(\[O-])CCn2c3ccccc3c3ccccc32)c1	Tau ThT inhib 16µM, Tau fluor cs inconclusive
CN1CCc2c(sc3c2C(=O)NC(c2ccc(OC(=O)c4ccccc4)cc2)N3)C1 (configuration not stated)	Tau fibril FP inconclusive, Tau ThT inhib 5.6µM (no result: RGS12 GoLoco inh)
Clc1cccc(Nc2ncnc3c2nc2n3CCCCC2)c1	TexasRed fluor inconclusive (no result: RGS12 GoLoco inh)
Nc1c(C(=O)Nc2ccccc2F)sc2nc(-c3ccco3)ccc12	Tau ThT inhib inconclusive, Tau fluor cs inconclusive
Cc1oc(S(=O)(=O)N2CCCC2)cc1C(=O)Nc1ccccc1	none
O=C1C(SCCO)=C(SCCO)C(=O)c2ccccc21	Tau fibril FP 2.5µM, RGS12 GoLoco inh 3.5µM!, TexasRed fluor 14µM![quencher], Tau ThT inhib 14µM, Tau fluor cs 2µM[quencher], TRb SRC2 PPI inconclusive
O=C(NCc1ccco1)/C(=C/c1ccco1)NC(=O)c1ccc(Br)o1	Tau ThT inhib inconclusive
C[N+]1=C(/C=C/Nc2ccccc2Cl)C(C)(C)c2ccccc21	Tau fibril FP inconclusive, TexasRed fluor 44.7µM[fluorescent], Tau ThT inhib 28.2µM, Tau fluor cs inconclusive, TRb SRC2 PPI inconclusive
